Data reported in the supplement of paper PMC3334620.
In all, about 33,000 sequences were measured (“E-score (-0.5 to 0.5)”: median about -0.011, highest 2% from about 0.28 on). The full list was thinned out, with the highest values kept by preference.

What follows are sequences tested against T1, Gcr1 (UniProt P07261) (assay: PBM E-score (8-mer binding enrichment) (E-score (-0.5 to 0.5)); higher = stronger / more preferred TF binding). Conditions: protein concentration: 100 nM; construct: GST-full length.
T1 sequence: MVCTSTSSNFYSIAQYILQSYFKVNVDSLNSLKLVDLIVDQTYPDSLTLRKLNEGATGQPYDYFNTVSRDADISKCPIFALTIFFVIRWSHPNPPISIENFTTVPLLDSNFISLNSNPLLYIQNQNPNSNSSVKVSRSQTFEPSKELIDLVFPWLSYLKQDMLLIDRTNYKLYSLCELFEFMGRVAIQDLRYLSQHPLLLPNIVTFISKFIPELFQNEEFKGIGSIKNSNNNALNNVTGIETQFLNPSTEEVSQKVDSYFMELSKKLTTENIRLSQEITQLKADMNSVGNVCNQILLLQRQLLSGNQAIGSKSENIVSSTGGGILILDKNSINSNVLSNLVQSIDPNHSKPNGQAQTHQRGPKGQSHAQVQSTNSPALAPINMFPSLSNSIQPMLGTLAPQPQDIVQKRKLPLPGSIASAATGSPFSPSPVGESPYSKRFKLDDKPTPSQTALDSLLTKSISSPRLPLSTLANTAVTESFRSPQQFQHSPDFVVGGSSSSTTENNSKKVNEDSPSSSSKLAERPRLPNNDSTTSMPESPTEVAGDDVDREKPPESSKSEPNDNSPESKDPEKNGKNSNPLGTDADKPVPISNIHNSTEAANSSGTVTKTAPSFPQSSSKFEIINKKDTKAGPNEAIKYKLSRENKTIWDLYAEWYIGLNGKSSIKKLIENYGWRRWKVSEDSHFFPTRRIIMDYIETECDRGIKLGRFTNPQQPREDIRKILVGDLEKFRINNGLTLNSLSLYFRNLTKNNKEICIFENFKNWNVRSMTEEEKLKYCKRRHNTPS
Protocol: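 Universal 'all 10-mer' protein binding microarrays (Agilent AMADID 015681) probed with GST-tagged S. cerevisiae TFs (full-length or DBD) made by in vitro transcription/translation (PURExpress), about 100-200 nM. Bound TF was detected with fluorescent anti-GST. Each ungapped 8-mer (which stands for itself and its reverse complement) is scored by the PBM enrichment score (E-score), a modified Wilcoxon-Mann-Whitney statistic from -0.5 to +0.5, computed with the Universal PBM Analysis Suite. Scale: above 0.35 generally sequence-specific binding.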

| Sequence | PBM E-score |
| --- | --- |
| CAGCTGGG | -0.0114 |
| CGATCAAG | -0.0812 |
| AGATCCAC | 0.183 |
| CTGGCGTC | 0.279 |
| CGGCGCGC | 0.193 |
| CGCACCCC | 0.0174 |
| TTCAGAAA | 0.12 |
| ATGTCTAA | -0.0649 |
| ATGACATA | 0.127 |
| CGGCCCTA | -0.253 |
| CACGCACC | 0.0442 |
| AAGCTTCG | 0.129 |
| CGCTGCCC | 0.164 |
| TTCCACAA | 0.347 |
| GGAACCAC | 0.284 |
| CTTCCAAC | 0.181 |
| ATTGGAAA | 0.0513 |
| GCTTCCCA | 0.386 |
| CCTGTATC | 0.324 |
| CACTTCTA | 0.00557 |
| AGACGCCC | 0.259 |
| AGAAGCTC | 0.273 |
| CCCGATGC | -0.124 |

| Sequence | PBM E-score |
| --- | --- |
| AACCTGCA | -0.0327 |
| GTAGGATA | -0.109 |
| TAACCATA | 0.0179 |
| ATGGCGTG | -0.0168 |
| ACTTCTCG | -0.0046 |
| CCTACGGC | -0.146 |
| ACCTGCCT | -0.218 |
| CAACGCAC | -0.152 |
| CCGCATCA | 0.103 |
| AGCTTCCG | 0.433 |
| ACGGCACG | -0.0602 |
| CCCCACAG | -0.0776 |
| AGCTTCGC | 0.173 |
| ATGGCAGC | 0.0656 |
| GACCACTA | 0.179 |
| ACTGGATG | 0.326 |
| CATACTTA | 0.0988 |
| AGTTGGAA | 0.187 |
| AGACGAAG | 0.335 |
| AAGTAGCT | 0.208 |
| CCTGATCC | 0.0357 |
| AAGCGCCT | 0.0782 |
| GACTGGCC | -0.151 |

| Sequence | PBM E-score |
| --- | --- |
| CTGTCTTC | 0.00215 |
| GCCATCCC | -0.173 |
| GGCATTTA | -0.124 |
| ATCCTGAA | 0.31 |
| ACGTCCTA | 0.0954 |
| GGATGCTA | 0.44 |
| CGGCGTCA | 0.0965 |
| ATGGAACC | 0.294 |
| CCGGTTCG | -0.0186 |
| TAGAAGAA | 0.352 |
| AGGAAGCA | 0.13 |
| GGTAGATA | 0.00026 |
| GCAGTGGA | 0.11 |
| AGCACTAA | -0.0258 |
| CAAGAATA | 0.19 |
| ACGGCGCT | -0.00448 |
| CGGGATAA | 0.0532 |
| GCACCCAC | 0.397 |
| ATCCGGAT | 0.286 |
| GCGGCGAC | 0.148 |
| AGGCGTAA | 0.0474 |
| CGATCCCC | 0.111 |
| CCAGGCCG | -0.117 |

| Sequence | PBM E-score |
| --- | --- |
| CTGGTGCA | 0.216 |
| ACCCGCTC | -0.0223 |
| CTCATTCC | 0.0687 |
| TCATTGGA | -0.0473 |
| AGGTATCG | 0.019 |
| ATCGTGGC | -0.103 |
| GAACTGGA | 0.303 |
| GCTGGTAA | 0.122 |
| CAGATTCA | -0.0169 |
| ACATCCAG | 0.251 |
| AAAATTGG | 0.316 |
| ACTATTGC | 0.0299 |
| AGTTTTAT | 0.112 |
| CCGTCCAC | 0.016 |
| GAGCCGTA | 0.0183 |
| CCGAGTCA | -0.25 |
| ATTACTGG | 0.362 |
| CGAAATAG | 0.131 |
| AGGCCCCG | 0.0239 |
| AAGGCGGT | 0.00689 |
